# Results: PubChem BioAssay (EPA / NIEHS)
# Several values for one entry are separate records, joined by “and”; a condition that tells them apart may be missing. Equal values may be shown once. Inconclusive results are not listed. Activity calls are given as the source filed them. How the source made its calls: active means hit-call score of the fitted dose curve at least 0.9, where 1 is the maximum; inconclusive means response in the unintended direction; inactive means score below 0.9.
# Test: CCTE_Simmons_CellTiterGLO_HEK293T: Viability Assessment in CCTE's Assays for Thyroperoxidase (TPO) Inhibition, Simmons Lab (AID 2283665);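 on AC50: cells exposed to compound for 24 h before readout; actives reduce ATP signal below DMSO vehicle meaning cytotoxicity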
# Procedure: CCTE_Simmons_CellTiterGLO_HEK293T is a cell-based, single-readout assay that uses HEK293T, a human kidney cell line, with measurements taken at 24 hours after chemical dosing in a 384-well plate.CCTE_Simmons_CellTiterGLO_HEK293T is the assay component measured from the CCTE_Simmons_CellTiterGLO_HEK293T assay. It is designed to make measurements of ATP content, a form of viability reporter, as detected with bioluminescence signals by Luciferase-coupled ATP quantitation technology. This is a secondary cytotoxicity assay to CCTE_Simmons_AUR_TPO to estimate a cellular tolerance limit.Data from the assay component CCTE_Simmons_CellTiterGLO_HEK293T was analyzed at the endpoint, CCTE_Simmons_CellTiterGLO_HEK293T, in the positive analysis fitting direction relative to DMSO as the negative control and baseline of activity. Using a type of viability reporter, measures of ATP content for loss-of-signal activity can be used to understand the viability. This assay was run in parallel with aeid 1508 as a means of indicating the range of chemical cytotoxicity or reactivity. To generalize the intended target to other relatable targets, this assay endpoint is annotated to the cell cycle intended target family, where the subfamily is cytotoxicity.
# Human HEK293T cells (GenHunter; Nashville, Tennessee) were seeded overnight in 384-well, solid white assay plates (Greiner, BioExpress) at a density of 10 000 cells per well in 65 ul Dulbecco's Modified Eagle Medium (Life Technologies; Carlsbad, California) supplemented with 1% fetal bovine serum (HyClone; Logan, Utah). Test compounds were administered using the HDRT as described earlier to achieve a 0.5% final DMSO concentration. Cells were then incubated at 37C for 24 hr in a humidified 5% CO2 incubator. Cell Titer Glo (Promega; Madison, WI) reagent (25 ul) was then added by the BioTek MicroFlo and microplates were incubated at room temperature in the dark for 20min. Plates were read on a plate reader (FLUOStar Optima) using an endpoint luminescence protocol (top read). Three biological replicates of technical singles were run for every chemical concentration tested. A titrated range of DCNQ served as a positive control on each plate of the cytotoxicity screening assay.Test chemicals were administered as a titrated series of 8 concentrations from 5 nM up to 87.5 uM [final] for 24 hours prior to single endpoint detection. Three biological replicates of technical singles were run for every chemical concentration tested. Dimethylsulfoxide [DMSO] was used as the vehicle control. Dichlone [DCNQ] was used as the positive control and was administered as a titrated series of 8 concentrations from 1 nM up to 100 uM [final].
SMILES,outcome,AC50
CNC(=O)/C=C(\C)OP(=O)(OC)OC,inactive,–
CNC(=O)CSP(=S)(OC)OC,inactive,–
CN1CSC(=S)N(C)C1,inactive,–
Oc1cc(Cl)ccc1Oc1ccc(Cl)cc1Cl,–,13.1 µM (active) [middle of 4 runs]
COP(=S)(OC)Oc1ccc([N+](=O)[O-])cc1,inactive,–
N#CN,inactive,–
CNC(=O)Oc1cccc(N=CN(C)C)c1,inactive,–
CC1(c2ccc(Oc3ccccc3)cc2)OC(=O)N(Nc2ccccc2)C1=O (stereo not given),–,20.2 µM (active)
O=C1c2ccccc2C(=O)N1SC(Cl)(Cl)Cl,–,9.19 µM (active)
O=C(Nc1ccccc1)Nc1cnns1,inactive,–
COP(=S)(OC)Oc1ccc(SC)c(C)c1,inactive,–
O=S(=O)(O)C(F)(F)C(F)(F)C(F)(F)C(F)(F)C(F)(F)C(F)(F)C(F)(F)C(F)(F)F,–,64.1 µM (active) and 57.1 µM (active)
COP(=O)(OC)OC=C(Cl)Cl,inactive,–
COc1nn(CSP(=S)(OC)OC)c(=O)s1,inactive,–
CCCN(CCOc1c(Cl)cc(Cl)cc1Cl)C(=O)n1ccnc1,–,89.5 µM (active)
